For four compounds, outcome results are on record in PubChem BioAssay AID2284359 (EPA ToxCast).

Inconclusive results are not listed. Calls of active or inactive are those of the source. Rule for the calls: active = hit-call score of the fitted dose curve at least 0.9, where 1 is the maximum; inconclusive = response in the unintended direction; inactive = score below 0.9.

A short description of the experiment: ATG_M_06_EcoTox2: Attagene TRANS-FACTORIAL EcoTox-2 HepG2 Assay for M06 Transcription Factor (Internal Marker). The protocol: ATG_EcoTox2 is a cell-based, multiplexed assay created by modifying the existing Attagene TRANS-FACTORIAL system to include a panel of nuclear receptors from some or all the following species: human (Homo sapiens), african clawed frog (Xenopus laevis), rainbow trout (Oncorhynchus mykiss), japanese medaka (Oryzias latipes), and zebrafish (Danio rerio). The ECOTOX2-FACTORIAL format uses HepG2, a human liver cell line, with measurements taken at 24 hours after chemical dosing in a 24-well plate. ATG_M_06_EcoTox2 is one of 29 assay components calculated in the ATG_EcoTox2 assay. It is designed to make measurements of mRNA induction, a form of inducible reporter, as detected with fluorescence intensity signals by Reverse transcription polymerase chain reaction (RT-PCR) and Capillary electrophoresis technology.The assay endpoint ATG_M_06_EcoTox2 was analyzed in the positive analysis fitting direction relative to DMSO as the negative control and baseline of activity. Using a type of inducible reporter, measures of mRNA for gain-of-signal activity can be used to understand the background control at the transcription factor-level as they relate to the gene. Furthermore, this assay endpoint can be referred to as a secondary readout, because this assay has produced multiple assay endpoints where this one serves a background control function. To generalize the intended target to other relatable targets, this assay endpoint is annotated to the background measurement intended target family, where the subfamily is internal marker.
Human liver HepG2 cells are transiently transfected with multiple reporter transcription units (MRTUs) in 6-well plates using FuGene 6 reagent (Roche; 3 ml FuGene/1 mg DNA). The MRTU constructs are regulated by a cis-regulating element (promoter). Each RTU expresses a GAL4-UAS that regulates the transcription of a nearby target reporter gene sequence. A major difference between the CIS and TRANS system is that in CIS activities of endogenous TFs are measured, whereas the TRANS assay evaluates changes in activities of exogenous, chimeric NR-Gal4 proteins. […] At the end of 24 hour incubation, total RNA was isolated using TriZol reagent (Invitrogen). The isolated RNA is then reverse-transcribed using oligo(dT) primer and Mo-MLV reverse transcriptase (Invitrogen) with DNAse I (Ambion) treatment for 30 min. The one-tenth of the produced cDNA was amplified by PCR using Taq DNA polymerase (Invitrogen) and two reporter sequence-specific primers. […] The fragments were purified using Qiaquick PCR columns (Qiagen), analyzed on an ABI 3130xL genetic analyzer (Applied Biosystems) with peak positions identified by using a set of X-rhodamine (ROX)-labeled MapMarker1000 molecular weight standards (BioVentures). […]
As to `O=S(=O)(O)C(F)(F)C(F)(F)C(F)(F)C(F)(F)C(F)(F)C(F)(F)F`, the compound was called inactive.
Regarding `O=C(O)C(F)(F)C(F)(F)C(F)(F)C(F)(F)C(F)(F)C(F)(F)C(F)(F)F`, the call was inactive.
For `CCCCOCN(C(=O)CCl)c1c(CC)cccc1CC` the value was “inactive”; for `O=P(Oc1ccccc1)(Oc1ccccc1)Oc1ccccc1`, “inactive”.
